Test results published in PubChem BioAssay AID1159580 (chemical genetic matrix, 2015).
The campaign covered roughly 5,500 compounds. About 2,000 (36%) were called active. About 18% were inconclusive and are not listed. Cut-off read from the data, not from the text of the source: active = normalized growth mostly below about 0.91 (no sharp cut-off); inconclusive = no clear call, values can overlap the other calls; inactive = mostly above about 0.92. Some of the results follow.

Test: chemical genetic growth profiling, strain panel (AID 1159580);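 note: tested at 20 µM; growth read once vehicle control cultures reached saturation at 30 °C; 1 = growth at the plate median or of vehicle wells; lower values mean less growth of the strain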
Conditions: growth OD

Measured: normalized growth

CCN(CC)C(C)CN1c2ccccc2Sc2ccccc21 (configuration not stated)
active: S. cerevisiae deletion strains, locus YLR320W, strain mms22, active compounds read low 0.875 | S. cerevisiae deletion strains, locus YLR342W, strain FKS1, active compounds read low 0.879 | S. cerevisiae deletion strains, locus YNL209W, strain ssb2, active compounds read low 0.891 | S. cerevisiae deletion strains, locus YNL307C, strain MCK1, active compounds read low 0.89 | S. cerevisiae deletion strains, locus YOL006C, strain TOP1, active compounds read low 0.458 | S. cerevisiae deletion strains, locus YOR083W, strain WHI5, active compounds read low 0.841 | S. cerevisiae deletion strains, locus YOR106W, strain vam3, active compounds read low 0.803 | S. cerevisiae deletion strains, locus YOR270C, strain vph1, active compounds read low 0.67 | S. cerevisiae deletion strains, locus YPL051W, strain arl3, active compounds read low 0.831 | S. cerevisiae deletion strains, locus YPL078C, strain atp4, active compounds read low 0.87
inactive: S. cerevisiae deletion strains, locus YJR075W, strain HOC1, active compounds read low 0.937 | S. cerevisiae deletion strains, locus YKL009W, strain mrt4, active compounds read low 0.888 | S. cerevisiae deletion strains, locus YKL068W, active compounds read low 0.965 | S. cerevisiae deletion strains, locus YKL085W, strain MDH1 (second series), active compounds read low 0.972 | S. cerevisiae deletion strains, locus YKL085W, strain MDH1, active compounds read low 0.972 | S. cerevisiae deletion strains, locus YKL160W, strain elf1, active compounds read low 0.907 | S. cerevisiae deletion strains, locus YKL190W, strain CNB1, active compounds read low 0.985 | S. cerevisiae deletion strains, locus YKR001C, strain vps1, active compounds read low 1.02 | S. cerevisiae deletion strains, locus YKR026C, strain gcn3, active compounds read low 1.01 | S. cerevisiae deletion strains, locus YKR091W, strain srl3, active compounds read low 0.986 | S. cerevisiae deletion strains, locus YLL001W, strain dnm1, active compounds read low 0.911 | S. cerevisiae deletion strains, locus YLL026W, active compounds read low 0.962 | S. cerevisiae deletion strains, locus YLL041C, strain sdh2, active compounds read low 0.981 | S. cerevisiae deletion strains, locus YLR027C, strain aat2, active compounds read low 0.961 | S. cerevisiae deletion strains, locus YLR039C, strain RIC1, active compounds read low 1.1 | S. cerevisiae deletion strains, locus YLR058C, strain SHM2, active compounds read low 0.963 | S. cerevisiae deletion strains, locus YLR102C, strain apc9, active compounds read low 0.965 | S. cerevisiae deletion strains, locus YLR113W, strain HOG1, active compounds read low 1.08 | S. cerevisiae deletion strains, locus YLR221C, strain rsa3, active compounds read low 0.949 | S. cerevisiae deletion strains, locus YLR258W, strain gsy2, active compounds read low 0.922 | S. cerevisiae deletion strains, locus YLR262C, strain YPT6 (second series), active compounds read low 1.05 | S. cerevisiae deletion strains, locus YLR262C, strain YPT6, active compounds read low 1.17 | S. cerevisiae deletion strains, locus YLR268W, strain sec22, active compounds read low 0.924 | S. cerevisiae deletion strains, locus YLR330W, strain CHS5, active compounds read low 0.975 | S. cerevisiae deletion strains, locus YLR342W, strain FKS1 (second series), active compounds read low 0.895 | S. cerevisiae deletion strains, locus YLR357W, strain rsc2, active compounds read low 1.01 | S. cerevisiae deletion strains, locus YLR370C, strain arc18, active compounds read low 0.952 | S. cerevisiae deletion strains, locus YLR371W, strain rom2, active compounds read low 0.955 | S. cerevisiae deletion strains, locus YLR384C, strain iki3, active compounds read low 1 | S. cerevisiae deletion strains, locus YLR418C, strain cdc73, active compounds read low 0.844 | S. cerevisiae deletion strains, locus YML016C, strain PPZ1, active compounds read low 0.985 | S. cerevisiae deletion strains, locus YML032C, strain rad52, active compounds read low 0.951 | S. cerevisiae deletion strains, locus YML120C, strain ndi1, active compounds read low 1 | S. cerevisiae deletion strains, locus YML124C, strain tub3, active compounds read low 0.964 | S. cerevisiae deletion strains, locus YMR058W, strain fet3, active compounds read low 0.933 | S. cerevisiae deletion strains, locus YMR078C, strain ctf18, active compounds read low 0.959 | S. cerevisiae deletion strains, locus YMR125W, strain sto1, active compounds read low 1 | S. cerevisiae deletion strains, locus YMR129W, active compounds read low 0.995 | S. cerevisiae deletion strains, locus YMR205C, strain PFK2, active compounds read low 0.912 | S. cerevisiae deletion strains, locus YMR223W, strain ubp8, active compounds read low 0.944 | S. cerevisiae deletion strains, locus YMR231W, strain pep5, active compounds read low 1.01 | S. cerevisiae deletion strains, locus YMR263W, strain SAP30, active compounds read low 0.952 | S. cerevisiae deletion strains, locus YMR307W, strain GAS1, active compounds read low 0.902 | S. cerevisiae deletion strains, locus YNL067W, strain RPL9B, active compounds read low 0.91 | S. cerevisiae deletion strains, locus YNL071W, strain lat1, active compounds read low 0.99 | S. cerevisiae deletion strains, locus YNL128W, strain TEP1, active compounds read low 0.987 | S. cerevisiae deletion strains, locus YNL153C, strain GIM3, active compounds read low 0.963 | S. cerevisiae deletion strains, locus YNL183C, strain NPR1, active compounds read low 0.961 | S. cerevisiae deletion strains, locus YNL233W, strain BNI4, active compounds read low 0.948 | S. cerevisiae deletion strains, locus YNL248C, strain rpa49, active compounds read low 0.954 | S. cerevisiae deletion strains, locus YNL250W, strain rad50, active compounds read low 0.98 | S. cerevisiae deletion strains, locus YNL271C, strain bni1, active compounds read low 0.971 | S. cerevisiae deletion strains, locus YNL298W, strain CLA4, active compounds read low 0.959 | S. cerevisiae deletion strains, locus YNL322C, strain KRE1 (second series), active compounds read low 0.96 | S. cerevisiae deletion strains, locus YNL322C, strain KRE1, active compounds read low 0.986 | S. cerevisiae deletion strains, locus YNR049C, strain mso1, active compounds read low 0.985 | S. cerevisiae deletion strains, locus YNR052C, strain pop2, active compounds read low 0.967 | S. cerevisiae deletion strains, locus YOL012C, strain htz1 1 | S. cerevisiae deletion strains, locus YOL147C, strain pex11, active compounds read low 0.961 | S. cerevisiae deletion strains, locus YOR001W, strain rrp6, active compounds read low 0.97 | S. cerevisiae deletion strains, locus YOR061W, strain CKA2, active compounds read low 0.988 | S. cerevisiae deletion strains, locus YOR069W, strain VPS5, active compounds read low 0.985 | S. cerevisiae deletion strains, locus YOR070C, strain gyp1, active compounds read low 0.933 | S. cerevisiae deletion strains, locus YOR080W, strain dia2, active compounds read low 1 | S. cerevisiae deletion strains, locus YOR136W, strain idh2, active compounds read low 0.965 | S. cerevisiae deletion strains, locus YOR144C, strain elg1, active compounds read low 0.955 | S. cerevisiae deletion strains, locus YOR184W, strain ser1, active compounds read low 0.94 | S. cerevisiae deletion strains, locus YOR231W, strain MKK1, active compounds read low 1.04 | S. cerevisiae deletion strains, locus YOR265W, strain rbl2, active compounds read low 0.986 | S. cerevisiae deletion strains, locus YOR290C, strain snf2, active compounds read low 0.89 | S. cerevisiae deletion strains, locus YOR316C, strain cot1, active compounds read low 0.942 | S. cerevisiae deletion strains, locus YPL055C, strain LGE1, active compounds read low 0.89 | S. cerevisiae deletion strains, locus YPL106C, strain sse1, active compounds read low 0.927 | S. cerevisiae deletion strains, locus YPL240C, strain hsp82, active compounds read low 0.977 | S. cerevisiae deletion strains, locus YPL241C, strain CIN2, active compounds read low 0.996 | S. cerevisiae deletion strains, locus YPL256C, strain CLN2, active compounds read low 1.05 | S. cerevisiae deletion strains, locus YPR119W, strain clb2, active compounds read low 0.954 | S. cerevisiae deletion strains, locus YPR141C, strain kar3, active compounds read low 0.957 | S. cerevisiae deletion strains, locus YPR163C, strain tif3, active compounds read low 0.949 | S. cerevisiae deletion strains, locus YPR167C, strain met16, active compounds read low 0.936 | S. cerevisiae deletion strains, strain wtn01, active compounds read low 0.957 | S. cerevisiae strains, strain wild type, active compounds read low 1
